Reference: PubChem BioAssay
The source made the active and inactive calls.

Legend:
[1] = compound effects on lung adenocarcinoma cell viability – A549, calcein-AM fluorescence, 48 h, basal, profiling panel (AID 1162); settings: higher = more signal
[2] = compound effects on differentiated 3T3-L1 adipocyte viability – cell-based, 3T3-L1 adipocytes, calcein-AM fluorescence, 48 h, basal, profiling panel (AID 1163); settings: 3T3-L1 adipocytes viability, higher = more signal
[3] = compound effects on hepatocellular carcinoma cell viability – HepG2, calcein-AM fluorescence, 48 h, basal, profiling panel (AID 1164); settings: higher = more signal
[4] = compound effects on multiple myeloma cell viability – MM1S, calcein-AM fluorescence, 48 h, basal, profiling panel (AID 1165); settings: higher = more signal;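 note: viability of MM1S multiple myeloma cells under basal unstimulated conditions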
[5] = calcein-AM signal in unstimulated myeloma cells – cell-based, calcein-AM fluorescence, 48 h, PK04 Diversity Set, profiling panel (AID 1166); settings: RPMI8226 myeloma viability, higher = more signal;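 note: cells grown under basal conditions without added stimulus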
[6] = JC-1 mitochondrial signal, unstimulated HepG2 cells – cell-based, JC-1 fluorescence, 24 h, 100 nL compound, profiling panel (AID 1167); settings: HepG2 mitochondrial potential, higher = more signal
[7] = JC-1 mitochondrial signal, unstimulated adipocytes – cell-based, JC-1 fluorescence, 3T3-L1 adipocytes, 24 h, 100 nL compound, profiling panel (AID 1168); settings: JC-1 mitochondrial fluorescence, higher = more signal, called active from +8 up or from −8 down
[8] = JC-1 mitochondrial signal, unstimulated myeloma cells – cell-based, JC-1 fluorescence, RPMI8226, 24 h, 100 nL compound, profiling panel (AID 1169); settings: JC-1 mitochondrial potential fluorescence, higher = more signal
[9] = JC-1 mitochondrial signal, unstimulated MM1S myeloma – cell-based, JC-1 fluorescence, 24 h, 100 nL compound, profiling panel (AID 1170); settings: MM1S mitochondrial potential, higher = more signal
[10] = resazurin metabolic signal in A549 cells – cell-based, resazurin fluorescence, 24 h, PK04 Diversity Set, profiling panel (AID 1171); settings: A549 viability, higher = more signal, called active from +8 up or from −8 down
Note: test concentration not given here.

In the case of `COC(=O)CC=C[C@@H](C)[C@@H](C=NO[C@@H](C)c1cn([C@H](CO)Cc2ccccc2)nn1)NS(=O)(=O)c1ccc(C)cc1`, the z-score [1] is reported as 0.788, the z-score [2] is reported as 0.521 and the z-score [3] is reported as 1.35. For the same molecule, the z-score [4] was 0.56, the z-score [5] was 0.593 and the z-score [6] was -1.24. For the same molecule, the z-score [7] was 0.153 (inactive), the z-score [8] was -0.249 and the z-score [9] was -0.648. The z-score [10] was -0.685 (inactive).
`CCOC(=O)[C@H](Cc1ccccc1)NC(=O)CCC1CC(OC(=O)NCc2ccc3c(c2)OCO3)CC2(CCCC(COC(=O)NCCc3ccccc3OC)O2)O1` (stereo not given in full) showed a z-score [1] of -1.24, a z-score [2] of -0.399 and a z-score [3] of -0.519. For the same molecule, the z-score [4] was -0.271, the z-score [5] was -0.502 and the z-score [6] was -0.778. The z-score [7] was -0.877 (inactive), the z-score [8] was 0.444 and the z-score [9] was 0.00939. The z-score [10] was 0.124 (inactive).
For `CO[C@H]1COC(=O)CC=C[C@@H](C)[C@H](OC)COC(=O)CCC[C@@H]1C`, the z-score [1] was -0.71, the z-score [2] was -0.0523 and the z-score [3] was 0.0225. It also gave a z-score [4] of 0.0987, a z-score [5] of 0.102 and a z-score [6] of -0.639. For the same molecule, the z-score [7] was -0.399 (inactive), the z-score [8] was -0.509 and the z-score [9] was -0.135. For the same molecule, the z-score [10] was 0.795 (inactive).
For `CCOC(=O)[C@H](Cc1ccccc1)NC(=O)CCC1CC(OC(=O)NCCc2ccc(F)cc2)CC2(CCCC(COC(=O)NCCc3ccc(Cl)cc3)O2)O1` (stereo not given in full), the z-score [1] was -0.648, the z-score [2] was -0.224 and the z-score [3] was -0.44. It also gave a z-score [4] of -1.91, a z-score [5] of -1.94 and a z-score [6] of -0.0496. The z-score [7] was -0.305 (inactive), the z-score [8] was 0.158 and the z-score [9] was -0.56. For the same molecule, the z-score [10] was 0.0031 (inactive).
Molecule `C#CCCCON=C1C[C@@H](O)[C@@H](O)[C@@H]2[C@@H]3C(=O)N(C(C)(C)C)C(=O)[C@@H]3CC[C@@H]12` has a z-score [1] of -0.145, a z-score [2] of -0.619 and a z-score [3] of -0.486. For the same molecule, the z-score [4] was 0.154, the z-score [5] was 0.381 and the z-score [6] was -0.465. For the same molecule, the z-score [7] was -0.286 (inactive), the z-score [8] was -0.0943 and the z-score [9] was -0.283. For the same molecule, the z-score [10] was -0.152 (inactive).
Work on `COc1cccc([C@@H]2Oc3ccc(OC)cc3C(=O)[C@H]2O)c1` yielded a z-score [1] of 0.0549, a z-score [2] of 0.856 and a z-score [3] of -2.24. It also gave a z-score [4] of -2.89, a z-score [5] of -2.25 and a z-score [6] of -2.31. For the same molecule, the z-score [7] was -0.0174 (inactive), the z-score [8] was 1.04 and the z-score [9] was -0.27. The z-score [10] was -0.214 (inactive).
For `CO[C@@H]1COC(=O)CC=C[C@@H](C)[C@@H]2C=C[C@H](O)[C@@H](COC(=O)CC=C[C@H]1C)O2`, the z-score [1] was 1.26, the z-score [2] was 0.392 and the z-score [3] was 0.764. The z-score [4] was 0.425, the z-score [5] was 0.448 and the z-score [6] was 0.598. For the same molecule, the z-score [7] was 0.967 (inactive), the z-score [8] was -0.31 and the z-score [9] was 0.658. For the same molecule, the z-score [10] was 0.0324 (inactive).
`COCOc1ccc(Br)cc1C(=O)[C@@H]1O[C@H]1c1cccc(OC)c1` gave a z-score [1] of 0.131, a z-score [2] of 0.314 and a z-score [3] of -0.418. It also gave a z-score [4] of -2.86, a z-score [5] of -1.51 and a z-score [6] of -1.39. The z-score [7] was -0.276 (inactive), the z-score [8] was -0.724 and the z-score [9] was -0.261. For the same molecule, the z-score [10] was -0.486 (inactive).
`CO[C@@H]1COC(=O)[C@H](CCSC)NC(=O)CC=C[C@@H](C)COC(=O)CCC[C@H]1C` gave a z-score [1] of 0.471, a z-score [2] of -0.304 and a z-score [3] of -0.764. For the same molecule, the z-score [4] was -0.38, the z-score [5] was -0.687 and the z-score [6] was 1.95. For the same molecule, the z-score [7] was -0.688 (inactive), the z-score [8] was -0.194 and the z-score [9] was -0.0804. The z-score [10] was 0.977 (inactive).
For `CO[C@H]1COC(=O)CC=C[C@H](C)[C@@H](OC)COC(=O)[C@@H](C)COC(=O)CC=C[C@@H]1C`, the z-score [1] was -0.0895, the z-score [2] was 1.19 and the z-score [3] was 0.389. The z-score [4] was 0.242, the z-score [5] was 0.21 and the z-score [6] was 0.429. For the same molecule, the z-score [7] was 0.673 (inactive), the z-score [8] was -0.296 and the z-score [9] was 1.01. The z-score [10] was 0.455 (inactive).
`CCOC(=O)[C@H](Cc1ccccc1)NC(=O)CCC1CC(OC(=O)NCc2cccc3ccccc23)CC2(CCCC(COC(=O)NCCC(C)C)O2)O1` (stereo not given in full) showed a z-score [1] of 0.509, a z-score [2] of -0.0617 and a z-score [3] of -0.166. For the same molecule, the z-score [4] was 0.389, the z-score [5] was 0.302 and the z-score [6] was -0.433. For the same molecule, the z-score [7] was -0.133 (inactive), the z-score [8] was -0.758 and the z-score [9] was -0.121. The z-score [10] was 1.32 (inactive).
`COC(=O)CC=C[C@@H](C)[C@@H](C=NO[C@@H]1O[C@H](COC(C)=O)[C@@H](OC(C)=O)[C@H](OC(C)=O)[C@H]1OC(C)=O)OC` showed a z-score [1] of -0.999, a z-score [2] of -0.351 and a z-score [3] of 0.2. The z-score [4] was -0.171, the z-score [5] was 0.418 and the z-score [6] was -0.699. For the same molecule, the z-score [7] was -1.19 (inactive), the z-score [8] was 0.128 and the z-score [9] was -0.0985. For the same molecule, the z-score [10] was 1 (inactive).
For `C#CCCCON=C1C[C@@H](O)[C@@H](O)[C@@H]2[C@@H]3C(=O)N(c4cccc(Oc5ccccc5)c4)C(=O)[C@@H]3CC[C@H]12`, the z-score [1] was 1.08, the z-score [2] was 0.139 and the z-score [3] was 0.411. The z-score [4] was 0.632, the z-score [5] was 0.116 and the z-score [6] was 0.862. For the same molecule, the z-score [7] was 0.57 (inactive), the z-score [8] was -0.263 and the z-score [9] was -1.29. The z-score [10] was 0.19 (inactive).
Work on `CCOC(=O)[C@H](CC(C)C)NC(=O)CCC1CC(OC(=O)NCc2cccc3ccccc23)CC2(CCCC(COC(=O)NCCCN3CCCC3=O)O2)O1` (stereo not given in full) yielded a z-score [1] of 0.367, a z-score [2] of 1.15 and a z-score [3] of -0.839. The z-score [4] was -0.0471, the z-score [5] was -1.31 and the z-score [6] was 0.106. The z-score [7] was -0.636 (inactive), the z-score [8] was -0.555 and the z-score [9] was -1.15. The z-score [10] was 0.489 (inactive).
